High-throughput results (PubChem)
Rows were chosen to be rich in hits. Some 2.8% of all compounds tested hit in one or more screens of this group.
PAX8 reporter: inhibitors of PAX8 transcriptional activity in RMG-I cells. RMG-I TPO-luciferase reporter, SteadyGlo, 24 h. inhibition, % at 12.6 µM. 360,000 tested, 1.2% active. AID 652154;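 active = mean replicate inhibition at least 60% with every replicate also reaching 60%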;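 also: luciferase light reporting Pax8 driven TPO promoter activity; plate controls were median of neutral control wells for no effect and mitoxantrone controls for full effect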
EWS-Fli block: inhibitors of EWS/Fli oncoprotein transcriptional activity; A673 NR0B1-luciferase reporter, viability-normalised; inhibition, % at 12.6 µM; 350,000 tested, 0.67% active; AID 651661;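 active = mean inhibition of at least 50% after viability correction, with every replicate also passing that limit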;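 also: firefly luciferase signal divided by Alamar Blue viability fluorescence both relative to DMSO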
TWEAK Fn14 block: blocks TWEAK-Fn14 interaction in a reporter cell assay; TWEAK-stimulated Fn14 reporter cells, luciferase luminescence, 8 h; inhibition, % at 10 µM; 360,000 tested, 2% active; AID 1159606; in the data active = inhibition above about 50%
LGR2 inh: Drosophila LGR2 receptor signaling inhibition | HEK293 LGR2, CRE-luciferase, bursicon-stimulated, 4 h | inhibition, % at 9.99 µM | 380,000 tested, 0.35% active | AID 720647;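 active = drop in luminescence signal, shown as inhibition above about 50% in the replicate tests, limit read from the data, passing the limit was not always enough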;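 also: agonist challenge used bursicon conditioned medium at about half maximal strength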
TROY NFkB inh: TROY signaling inhibition; 360,000 tested, 0.98% active; AID 1347056; Q293 LMP1-TROYcd NF-kB luciferase reporter, 4 h; inhibition, % at 10 µM;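 active = compounds whose plate-normalised and pattern-corrected inhibition of the luciferase reporter signal at the single screening dose is 50% or more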
Numbers without * were called inactive; . = no result shown.

SMILES	PAX8 reporter	EWS-Fli block	TWEAK Fn14 block	LGR2 inh	TROY NFkB inh
CNC[C@H]1Oc2cc(C#CC3CCCCC3)ccc2S(=O)(=O)N([C@H](C)CO)C[C@@H]1C	28	15	.	-2	.
CCCNC(=O)[C@H]1[C@H](CO)[C@H]2Cn3c(ccc(-c4ccncc4)c3=O)[C@@H]1N2CC1CC1	-4	-1	.	-2	.
COc1ccc(-n2ncc3c(NC(C)C)ncnc32)cc1	.	.	64*	.	27
COC(=O)C1CCN(C(=O)c2ccc(Cl)c(S(=O)(=O)NCc3cccnc3)c2)CC1	.	.	-16	.	-6
Cc1ccc(C2NC(=O)NC3=C2CCc2ccccc23)cc1 (stereo unspecified)	.	.	79*	-12	69*
CN1c2ccc(-c3ccccc3F)cc2[C@H]2[C@H](CCN2C(=O)Nc2ccc(F)cc2)[C@H]1CO	-18	24	.	49	.
c1ccc(-n2ncc3c(NCCCN4CCOCC4)ncnc32)cc1	-102	.	-2	.	-72
CCCNC(=O)c1nnsc1S(=O)(=O)c1ccc(Cl)cc1	112*	13	70*	96*	73*
COc1ccc(CCN2C(=O)CN(Cc3ccccc3)CC2=O)cc1OC	-8	-3	10	.	-14
O=C(NC[C@@H]1N[C@@H](CO)[C@H]1c1ccc(C2=CCCCC2)cc1)c1ccc(F)cc1	48	3	.	-3	.
C[C@@H]1CCCCO[C@@H](CN(C)CC2CCCCC2)[C@H](C)CN([C@@H](C)CO)C(=O)c2cc(NC(=O)CCCCCC(=O)Nc3ccccc3N)ccc2O1	50	44	.	1	.
O=C(Nc1ccc(C(O)(C(F)(F)F)C(F)(F)F)cc1)c1ccc(Cl)c([N+](=O)[O-])c1	-22	-12	62*	-5	50*
COc1cccc(-c2ccc3c(c2)O[C@H](CN(C)Cc2ccncc2)[C@H](C)CN([C@@H](C)CO)S3(=O)=O)c1	31	2	.	8	.
C[C@@H](NC(=O)[C@@H]1[C@@H](CO)[C@@H]2Cn3c(cccc3=O)[C@H]1N2Cc1cccnc1)c1ccccc1	2	3	.	2	.
CCN(CC)CCN1C(=O)/C(=C\c2ccc(Cl)c([N+](=O)[O-])c2)SC1=Nc1ccc(OC)cc1	54	60*	99*	19	74*
COc1cccc(C#Cc2ccc([C@@H]3[C@@H](CO)N(C(=O)C4CCCCC4)[C@H]3C#N)cc2)c1	70*	14	.	17	.
COc1cc(S(=O)(=O)NC2CCCC2)ccc1F	.	.	4	.	24
C=C(C)C(=O)Oc1ccc(N=Nc2ccc(C)cc2)ccc1=O	-69	1	59*	-28	-35
O=C1c2ccccc2-c2nnc(-c3ccc(O)cc3)cc21	-87	-16	9	24	-19
C=CCN(CC=C)c1ncnc2[nH]ncc12	-67	-12	67*	1	32
CN1OC[C@@H]2CN[C@H](c3ccc(-c4cc5ccccc5o4)cc3)C[C@@H]21	.	.	106*	.	90*
COc1cccc(C#Cc2ccc([C@@H]3[C@@H](C#N)N(C(=O)C4CCCCC4)[C@H]3CO)cc2)c1	77*	1	.	1	.
C[C@@H]1CN([C@@H](C)CO)C(=O)c2cccc(NS(=O)(=O)c3ccccc3)c2O[C@H]1CN(C)Cc1ccccc1	-9	-1	.	10	.
O=C(c1ccccc1)N1CC[C@@H]2[C@@H](CO)Nc3ccc(-c4ccccc4F)cc3[C@@H]21	22	-1	.	7	.
CCOc1ccc(-c2nc(CSCC(=O)N3CCN(c4cccc(OC)c4)CC3)c(C)o2)cc1	38	88*	59*	8	53*
SMILES	PAX8 reporter	EWS-Fli block	TWEAK Fn14 block	LGR2 inh	TROY NFkB inh
COC(=O)c1cccc(NC(=O)c2cc3ccccc3o2)c1	-96	84*	102*	.	69*
CN1C(=O)N(C)c2cccc3cccc1c23	13	5	-7	-15	14
N/C(=N\OC(=O)c1ccccc1[N+](=O)[O-])c1ccccn1	-70	-60	34	20	14
OC[C@@H]1CN(Cc2ccccc2)C[C@H](n2cnc3c(NCc4ccc(F)cc4)ncnc32)O1	-16	-61	-37	-37	-43
O=C(N[C@@H]1CC[C@@H](CC(=O)N2CCOCC2)O[C@H]1CO)c1ccccn1	.	.	.	3	.
C[C@H]1CN([C@@H](C)CO)S(=O)(=O)c2ccc(-c3ccncc3)cc2O[C@H]1CN(C)C(=O)C1CCC1	.	-11	.	-10	.
C[C@@H]1CN([C@@H](C)CO)C(=O)c2cc(NC(=O)Nc3ccc(C(F)(F)F)cc3)ccc2O[C@@H](C)CCCCO[C@@H]1CN(C)Cc1ccccc1	79*	-3	.	-5	.
CO[C@@H]1CN(C)C(=O)c2ccc(NS(=O)(=O)c3ccccc3)cc2OC[C@H](C)N(Cc2cccnc2)C[C@@H]1C	-11	4	.	4	.
O=C(NC12CC3CC(CC(C3)C1)C2)c1ccc(-c2ccccc2Cl)o1	.	.	64*	-5	.
O=C(C[C@H]1CC[C@H]2[C@@H](COC[C@H](O)CN2Cc2ccccc2F)O1)NCc1ccccc1F	11	3	.	-2	.
CCCC(=O)Nc1ccc2c(c1)OC[C@@H](C)N(CCC(F)(F)F)C[C@@H](C)[C@@H](OC)CN(C)C2=O	1	-4	.	5	.
O=C(CSCc1cccc(CSCC(=O)Nc2ccc3ccccc3c2)n1)Nc1ccc2ccccc2c1	.	.	67*	.	38
C[C@@H]1CN([C@@H](C)CO)S(=O)(=O)c2ccc(C#CC3CCCC3)cc2O[C@@H]1CN(C)Cc1cccnc1	18	12	.	18	.
COc1ccc(-c2nnc(OC)c3ccccc23)cc1	6	3	-16	-13	22
O=C(C1=C(c2ccccc2)C(=O)c2ccccc2C1=O)c1ccccc1	78*	61*	97*	.	62*
